IL-1B inflam inh – inhibitors of inflammasome signaling (IL-1 beta secretion); THP-1 LPS/ATP IL-1B secretion, AlphaLISA, 16 h; active compounds read low; activity change, % at 57.5 µM; hit rate 4.7% among 360,000; in the data active = activity change below about -50%; inconclusive = mostly about -30% to -49%
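Secreted IL-1B measured by AlphaLISA bead assay after 16 h compound exposure of THP-1 cells; compounds (final up to 57.5 uM) added 1 h before LPS (250 ng/mL) and ATP (1.25 mM) stimulation; lower signal means less secretion.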
HT1080-NT tox – kills 2HG-producing HT-1080-NT fibrosarcoma cells; HT-1080-NT fibrosarcoma viability, CellTiter-Glo ATP luminescence, 48 h; Potency, µM (highest dose often 46.1 µM), for the others: at the top dose activity, negative = less viability, actives largely listed as cytotoxic; hit rate 1.6% among 360,000;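 note: NT is the 2HG producing partner of a matched IDH1 knockdown line; potency is the fitted concentration of half-maximal effect; 0% = DMSO-treated cells and -100% = media-only wells without cells; nearly all actives have a fitted effect of over 55% in size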
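HT-1080-NT fibrosarcoma cells (2HG-overproducing), 750 cells/well in RPMI with 5% FBS, dosed after 2 h and incubated 48 h at 37C. CellTiter-Glo luminescence normalized to DMSO and no-cell wells; concentration-response curves fitted and classed.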
DT40 TDP1 CPT – DT40-hTDP1 cell growth loss with CPT. hit rate 12% among 420,000. Potency, µM (series often up to 46.2 µM), inactives show at the highest dose activity change, negative = growth inhibition, actives largely listed as inhibitors. chicken DT40 Tdp1-/-;hTDP1 cells + 20 nM CPT, ATP luminescence, 48 h. AID 686979; note: potency is the fitted concentration of half-maximal effect; nearly all actives have a fitted effect of over 55% in size
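Cell growth measured by CellTiter-Glo luminescence after a minimum 48 h, 37 C compound exposure with 20 nM CPT in Tdp1-knockout DT40 cells stably expressing hTDP1, seeded 400/well; qHTS titration format.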
HT1080 IDH1KD tx – toxicity to HT-1080 IDH1 knockdown cells (counter line) | HT-1080 IDH1 knockdown viability, ATP luminescence, 48 h | Potency, µM (doses to about 46.1 µM), for the others: at the top dose activity, negative = toxicity, hits mostly cytotoxic | hit rate 2% among 360,000;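 note: potency is the fitted concentration of half-maximal effect; 0% = DMSO wells and -100% = cell-free medium wells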
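After a 2 h attachment period, IDH1KD HT-1080 cells took pin-transferred compound for 48 h at 37 °C; ATP-based luminescence after 10 min room-temperature reagent incubation reported viability.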
ELG1 DNA repair – inhibitors of ELG1-dependent DNA repair in HEK293T cells; HEK293T ELG1-luciferase reporter, luminescence, 16 h; DNA damage induced by 5-fluorouridine; Potency, µM (titrated, usually from 46.1 µM), without a hit: top-dose activity change, negative = inhibition, most hits filed as inhibitors; hit rate 2.3% among 330,000; note: potency is the fitted concentration of half-maximal effect; nearly all actives have a fitted effect of over 55% in size
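Reporter activity after DNA damage by 5-fluorouridine is monitored. Compound-treated cells incubate 16 hr at 37 °C, then ONE-Glo is added for 30 min before luminescence reading.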
DT40 TDP1 no CPT – qHTS for Inhibitors of human tyrosyl-DNA phosphodiesterase 1 (TDP1): qHTS in cells in absence of CPT | Potency, µM (titrated, usually from 46.2 µM), for the others: at the top dose activity change, negative = growth inhibition, most hits filed as inhibitors | AID 686978, 2013 | DT40 Tdp1-/- hTDP1 cells, no CPT, ATP luminescence, 48 h | hit rate 15% among 420,000; note: potency is the fitted concentration of half-maximal effect; nearly all actives have a fitted effect of over 55% in size
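Stably hTDP1-transfected Tdp1-null chicken DT40 cells were treated with library compounds minus camptothecin and grown for at least 48 hr at 37 °C, after which cellular ATP was quantified by luminescence.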
The depositor's hits bear a star; ? = inconclusive; . = no result given; [ ] = another dose, or the depositor's remark. Only some compounds are listed: those with a hit (about 19% of all), similar ones and a draw of the others. Unless noted, calls come from the whole dose curve; as a rule, active = well fitted curve in the direction sought with a large enough effect; inconclusive = small, poorly fitted or top-dose-only effect, or another doubt; inactive = no such curve, though single readings can be large; an effect the other way counts as inactive or inconclusive. Unless noted, % is set by controls: 0 for no effect and ±100 for the full control effect.

SMILES	IL-1B inflam inh	HT1080-NT tox	DT40 TDP1 CPT	HT1080 IDH1KD tx	ELG1 DNA repair	DT40 TDP1 no CPT
CCC(=O)Nc1cccc(-c2nnc(-c3ccccc3)o2)c1	?	-3%	21µM*	-9%	.	21µM*
O=C(CC1C(=O)NCCN1C(=O)Nc1ccccc1)Nc1cccc(Cl)c1 (configuration not stated)	-5	-5%	0%	-3%	-1%	8%
CCCNC(=O)c1sc2c(c1C(=O)Nc1ccccn1)CCCC2	-8	-3%	26µM*	-3%	?	18µM*
CCCCSCCCNC(=O)c1cn(CC)c2ccc(S(=O)(=O)N(C)C3CCCCC3)cc2c1=O	.	.	?	.	.	16µM*
CCn1c(CCNC(=O)c2ccc(OC)cc2)nnc1SCc1ccc(Cl)cc1Cl	-26	2%	?	-12%	?	?
CCOc1cccc2cc(C(=O)NCc3ccc(OC)cc3)c(=N)oc12	-3	0%	26µM*	-5%	3%	?
CC(C)c1ccc(-c2c(C#N)c(N)nc(SCC(=O)N3CCCCCC3)c2C#N)cc1	19	-4%	-16%	-9%	?	-18%
CCOc1cc(C2C(C(=O)OC)=C(C)NC3=C2C(=O)c2ccccc23)c(Br)cc1O (configuration not stated)	.	.	?	.	.	18µM*
CCc1ccc2oc(-c3ccc(C)c(NC(=O)Cc4ccccc4)c3)nc2c1	.	.	-21%	.	.	-19%
CN(C)CCCN(C(=O)c1ccco1)c1nc2ccc(Cl)cc2s1	-16	?	18µM*	18µM*	?	16µM*
COc1ccc(-c2ccc(S(=O)(=O)NCC3CCCO3)cc2)cc1 (configuration not stated)	5	-21%	6%	-19%	3%	?
CC(=O)c1ccc(OCC(=O)N(C2CCCCC2)C2CCS(=O)(=O)C2)cc1 (configuration not stated)	17	6%	5%	4%	1%	6%
CCN(CC)S(=O)(=O)c1ccc(C(=O)NC(=S)N2CCCCC2C)cc1 (configuration not stated)	-5	-11%	?	1%	.	16µM*
O=C(Nc1ccc(F)cc1)c1cc(S(=O)(=O)Nc2ccc(F)cc2)cs1	20	?	?	-28%	-8%	29µM*
CCOc1[nH]c(/N=C/c2ccco2)c(C#N)c1C#N	3	-2%	21µM*	-1%	-19%	?
CCc1ccc(NC(=O)Cc2c(C(=O)O)c(C)cn2C)cc1	.	.	-2%	.	.	-1%
C[C@H](CO)N1C[C@H](C)[C@@H](CN(C)Cc2ccc(-c3ccccc3)cc2)OCc2cnnn2CCCC1=O	17	-10%	?	11%	.	?
Cc1ccc2ncc3c(-c4ccc(F)cc4)nn(CC(=O)Nc4ccccc4C)c3c2c1	.	.	-14%	.	.	7%
Cc1cccc(NC(=O)c2nc[nH]c2C(=O)Nc2cc(Br)ccc2F)c1	-12	11%	13µM*	2%	.	8.2µM*
CCN1C[C@@H]2[C@@H]3C(=O)N(C)C(=O)[C@@H]3[C@](Cc3ccccc3)(C1=O)N2C(=O)c1ccc(Cl)c(Cl)c1	-11	11%	?	3%	.	?
CC(C)c1ccc(-c2c(C#N)c(N)nc(SCC(=O)N3CCCCC3)c2C#N)cc1	48	-20%	9.2µM*	-3%	?	?
N#Cc1c(Nc2ccccc2)[n+]([O-])c2ccc(Cl)cc2[n+]1[O-]	-20	2%	6.5µM*	?	.	?
Cc1ccc(S(=O)(=O)N2C(=O)[C@@H]3Cc4ccccc4CN3C2=O)cc1	-14	?	?	?	2%	?
CC1(C)CC(NC(=O)c2cc(Cl)ccc2Cl)CC(C)(C)N1	-5	17%	10%	5%	-3%	3%
COc1ccc(-c2noc(C3CCCN(C(=O)c4ccc(C)cc4)C3)n2)cc1 (configuration not stated)	-70*	?	23µM*	16µM*	-16%	23µM*
SMILES	IL-1B inflam inh	HT1080-NT tox	DT40 TDP1 CPT	HT1080 IDH1KD tx	ELG1 DNA repair	DT40 TDP1 no CPT
COc1ccc(S(=O)(=O)NCc2ccccn2)cc1NC(=O)c1ccc(C)cc1	23	5.8µM*	7.3µM*	13µM*	?	5.2µM*
CN(c1cccc(NC(=O)c2ccc(N(C)S(=O)(=O)c3ccccc3)cc2)c1)S(C)(=O)=O	-12	-16%	21µM*	?	16µM*	?
CCCCc1ccc(NC(=O)CC(C)=O)cc1	1	11%	-1%	16%	?	-9%
Nc1ccc(C(=O)OCC(=O)N2c3ccccc3Sc3ccccc32)cc1[N+](=O)[O-]	-3	-3%	?	-13%	-15%	7.3µM*
COc1ccc(C(=O)NCCn2cc(SCc3cc(C)ccc3C)c3ccccc32)cc1	.	.	13µM*	.	.	?
COc1ccc(C(=O)Nc2ccccc2Cc2ccccc2)c(OC)c1	0	-15%	18µM*	-15%	-2%	?
COc1ccc(NC(=O)COc2ccc3c(C)cc(=O)oc3c2)cc1S(=O)(=O)N1CCCCC1	27	-7%	?	-8%	-24%	?
COc1ccc(C(=O)Nc2cc(C(=O)c3ccccc3)c(C)oc2=O)cc1	-11	-3%	13µM*	-2%	29%	10µM*
COc1ccc(Cl)cc1C=CC=Nc1ccccc1O	?	-13%	23µM*	-18%	.	18µM*
